# Experimental data taken from the supplement of paper PMC8699584.
# ± gives the standard deviation of the averaged measurements.
# Legend:
# Molm13 = assay: cell viability relative to DMSO control (bortezomib = 0%); higher = less growth inhibition; conditions: 10 nM; 72 h
# In short: (§1)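 Cell viability was assessed by CellTiter-Glo luminescence. Acute myeloid leukemia cells were seeded at 1000 cells per well in 50 µL on a 384-well library of 679 compounds at a single 10 nM dose for 72 h. Per-plate linear regression set DMSO-treated cells at 100% and positive-control-treated cells at 0%.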
# Mv4-11 = assay: as above; conditions: 10 nM; 72 h
# In short: as §1
smiles,measurement,setting,value
Cc1c(C)c2c(c(C)c1O)CC[C@@](C)(CCC[C@H](C)CCC[C@H](C)CCCC(C)C)O2 [Vitamin E],cell viability,Molm13,93.3 ± 1.1%
same,cell viability,Mv4-11,107 ± 16%
CO[C@@H]1[C@H](N(C)C(=O)c2ccccc2)C[C@H]2O[C@]1(C)n1c3ccccc3c3c4c(c5c6ccccc6n2c5c31)C(=O)NC4 [PKC-412(Midostaurin)],cell viability,Molm13,95.04 ± 0.94%
same,cell viability,Mv4-11,89 ± 22%
Cc1ncc(-c2ccnc(Nc3ccc(S(C)(=O)=O)cc3)n2)n1C(C)C,cell viability,Molm13,102 ± 14%
same,cell viability,Mv4-11,122 ± 13%
CCOc1cc2ncc(C#N)c(Nc3ccc(F)c(Cl)c3)c2cc1NC(=O)/C=C/CN(C)C [Pelitinib (EKB-569)],cell viability,Molm13,104 ± 12%
same,cell viability,Mv4-11,104 ± 3.4%
O=C(O)c1cc(NCc2cc(O)ccc2O)ccc1O [Lavendustin C],cell viability,Molm13,111 ± 13%
same,cell viability,Mv4-11,104 ± 1.9%
NC(=O)c1ncn([C@@H]2O[C@H](CO)[C@@H](O)[C@H]2O)n1 [Ribavirin],cell viability,Molm13,98.7 ± 13%
same,cell viability,Mv4-11,106 ± 5.6%
COC(=O)c1ccc2c(c1)NC(=O)/C2=C(\Nc1ccc(N(C)C(=O)CN2CCN(C)CC2)cc1)c1ccccc1 [Nintedanib (BIBF 1120)],cell viability,Molm13,83.62 ± 0.69%
same,cell viability,Mv4-11,113 ± 5.7%
COc1cc(Nc2c(C#N)cnc3cc(OCCCN4CCN(C)CC4)c(OC)cc23)c(Cl)cc1Cl [Bosutinib],cell viability,Molm13,112 ± 24%
same,cell viability,Mv4-11,90.8 ± 17%
CC1(C)C=Cc2c(ccc3c2OC[C@@H](c2ccc(O)cc2O)C3)O1 [Glabridin],cell viability,Molm13,100 ± 12%
same,cell viability,Mv4-11,99 ± 1.6%
O=C(NC(NC(=S)Nc1ccc(F)c([N+](=O)[O-])c1)C(Cl)(Cl)Cl)C(c1ccccc1)c1ccccc1 (configuration not stated),cell viability,Molm13,109 ± 8.2%
same,cell viability,Mv4-11,104.1 ± 0.92%
CCCCCCCCCCCCc1ccc(S(=O)(=O)Nc2nncs2)cc1,cell viability,Molm13,108 ± 3%
same,cell viability,Mv4-11,100 ± 2%
